Measurements reported in publication PMC7862700, “An all-to-all approach to the identification of sequence-specific readers for epigenetic DNA modifications on cytosine”.

Assays:
Assay in all cases: DAPPL (digital affinity profiling via proximity ligation, sequencing); 10 mM Tris-HCl pH 7.5, 50 mM NaCl, 1 mM DTT, 4% glycerol, room temperature, 30 min; GST-TFs on glutathione beads, 16-mer random dsDNA library, 0.1% formaldehyde crosslink after washing; high values mean tight binding
[1] = target: T1, FLI1 (Homo sapiens, UniProt Q01543 1-452); settings: protein: recombinant; tags: N-terminal GST; dsDNA, one strand shown
T1 sequence: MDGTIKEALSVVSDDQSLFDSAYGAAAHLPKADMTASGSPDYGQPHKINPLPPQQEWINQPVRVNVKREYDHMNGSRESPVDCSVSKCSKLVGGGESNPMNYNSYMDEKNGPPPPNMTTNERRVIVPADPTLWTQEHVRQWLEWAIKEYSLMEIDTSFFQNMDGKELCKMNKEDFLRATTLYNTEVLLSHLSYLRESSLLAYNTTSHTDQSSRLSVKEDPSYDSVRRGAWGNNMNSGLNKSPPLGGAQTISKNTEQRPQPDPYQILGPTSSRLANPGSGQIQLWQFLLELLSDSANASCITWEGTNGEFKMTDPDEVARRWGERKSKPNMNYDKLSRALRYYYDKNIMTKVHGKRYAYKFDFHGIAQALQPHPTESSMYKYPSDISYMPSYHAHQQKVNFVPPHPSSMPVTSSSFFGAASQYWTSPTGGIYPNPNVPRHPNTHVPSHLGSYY
In short: (§1)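 After expression in yeast as GST fusions, human transcription factors were bound to glutathione beads, DNA-barcoded and mixed with a tag-only sample. The pools were incubated with 200 nmole of a 16-mer random double-stranded DNA library in Tris/NaCl/DTT/glycerol buffer (30 min, room temperature), washed and crosslinked with 0.1% formaldehyde. Proximity ligation with BsaI/T4 ligase ran for 1 h at 37 °C, before PCR amplification and sequencing on an Illumina NextSeq500. Binding signal is a hexamer's read frequency for a factor divided by its frequency for the tag-only sample.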

[2] = target: T2, ELK1 (Homo sapiens, UniProt P19419 1-428); settings: protein: recombinant; tags: N-terminal GST; dsDNA, one strand shown
T2 sequence: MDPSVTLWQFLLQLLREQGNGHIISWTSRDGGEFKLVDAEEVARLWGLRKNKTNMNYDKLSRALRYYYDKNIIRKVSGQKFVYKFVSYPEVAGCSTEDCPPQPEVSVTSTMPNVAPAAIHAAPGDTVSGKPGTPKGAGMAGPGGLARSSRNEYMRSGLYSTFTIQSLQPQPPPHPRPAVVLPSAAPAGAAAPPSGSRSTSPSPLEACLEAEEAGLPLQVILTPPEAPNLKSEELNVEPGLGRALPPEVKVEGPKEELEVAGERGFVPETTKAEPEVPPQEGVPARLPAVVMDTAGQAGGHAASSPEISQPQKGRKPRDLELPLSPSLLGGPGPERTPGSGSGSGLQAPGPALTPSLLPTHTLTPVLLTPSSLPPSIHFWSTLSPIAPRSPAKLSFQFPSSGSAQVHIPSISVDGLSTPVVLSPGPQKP
In short: as §1

[3] = target: T3, GABPA (Homo sapiens, UniProt Q06546 1-454); settings: protein: recombinant; tags: N-terminal GST; dsDNA, one strand shown
T3 sequence: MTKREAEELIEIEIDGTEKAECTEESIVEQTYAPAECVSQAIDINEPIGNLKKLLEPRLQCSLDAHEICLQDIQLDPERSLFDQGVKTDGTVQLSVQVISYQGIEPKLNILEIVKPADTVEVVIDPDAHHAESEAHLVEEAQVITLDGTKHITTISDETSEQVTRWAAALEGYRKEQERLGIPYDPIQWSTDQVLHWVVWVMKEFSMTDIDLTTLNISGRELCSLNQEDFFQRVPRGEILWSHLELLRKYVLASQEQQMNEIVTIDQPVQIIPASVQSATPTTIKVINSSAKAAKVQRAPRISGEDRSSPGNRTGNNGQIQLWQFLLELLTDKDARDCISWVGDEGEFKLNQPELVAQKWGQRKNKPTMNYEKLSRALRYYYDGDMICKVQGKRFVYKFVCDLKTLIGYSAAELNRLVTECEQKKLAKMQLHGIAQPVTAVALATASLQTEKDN
In short: as §1

[4] = target: T4, ERG (Homo sapiens, UniProt P11308 1-479); settings: protein: recombinant; tags: N-terminal GST; dsDNA, one strand shown
T4 sequence: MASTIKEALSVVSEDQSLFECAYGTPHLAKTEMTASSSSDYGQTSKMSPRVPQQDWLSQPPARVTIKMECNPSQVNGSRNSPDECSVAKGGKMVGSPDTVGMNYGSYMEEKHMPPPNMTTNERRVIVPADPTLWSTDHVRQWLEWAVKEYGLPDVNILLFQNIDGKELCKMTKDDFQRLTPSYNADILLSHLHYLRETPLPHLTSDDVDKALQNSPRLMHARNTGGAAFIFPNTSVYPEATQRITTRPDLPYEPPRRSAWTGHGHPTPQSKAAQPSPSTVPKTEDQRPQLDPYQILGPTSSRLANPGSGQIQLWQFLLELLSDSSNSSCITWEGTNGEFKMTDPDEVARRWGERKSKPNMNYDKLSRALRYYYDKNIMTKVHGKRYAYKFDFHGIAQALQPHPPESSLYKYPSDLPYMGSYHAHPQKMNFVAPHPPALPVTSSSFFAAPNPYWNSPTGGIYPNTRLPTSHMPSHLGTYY
In short: as §1

[5] = target: ELF1 (Homo sapiens, UniProt P32519 1-619); settings: protein: recombinant; tags: N-terminal GST; dsDNA, one strand shown
In short: as §1

[6] = target: T5, EHF (Homo sapiens, UniProt Q9NZC4 1-300); settings: protein: recombinant; tags: N-terminal GST; dsDNA, one strand shown
T5 sequence: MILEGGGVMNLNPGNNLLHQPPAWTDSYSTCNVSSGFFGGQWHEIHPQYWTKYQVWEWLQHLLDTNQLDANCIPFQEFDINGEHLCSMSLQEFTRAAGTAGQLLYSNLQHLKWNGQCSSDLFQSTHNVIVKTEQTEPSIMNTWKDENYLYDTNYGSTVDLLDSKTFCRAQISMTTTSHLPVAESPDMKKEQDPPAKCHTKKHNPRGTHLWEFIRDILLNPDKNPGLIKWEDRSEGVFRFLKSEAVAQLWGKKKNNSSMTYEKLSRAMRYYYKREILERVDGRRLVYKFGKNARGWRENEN
In short: as §1

[7] = target: SPI1 (Homo sapiens, UniProt P17947 1-270); settings: protein: recombinant; tags: N-terminal GST; dsDNA, one strand shown
In short: as §1

[8] = target: SPIB (Homo sapiens, UniProt Q01892 1-262); settings: protein: recombinant; tags: N-terminal GST; dsDNA, one strand shown
In short: as §1

[9] = target: T6, ELK3 (Homo sapiens, UniProt P41970 1-407); settings: protein: recombinant; tags: N-terminal GST; dsDNA, one strand shown
T6 sequence: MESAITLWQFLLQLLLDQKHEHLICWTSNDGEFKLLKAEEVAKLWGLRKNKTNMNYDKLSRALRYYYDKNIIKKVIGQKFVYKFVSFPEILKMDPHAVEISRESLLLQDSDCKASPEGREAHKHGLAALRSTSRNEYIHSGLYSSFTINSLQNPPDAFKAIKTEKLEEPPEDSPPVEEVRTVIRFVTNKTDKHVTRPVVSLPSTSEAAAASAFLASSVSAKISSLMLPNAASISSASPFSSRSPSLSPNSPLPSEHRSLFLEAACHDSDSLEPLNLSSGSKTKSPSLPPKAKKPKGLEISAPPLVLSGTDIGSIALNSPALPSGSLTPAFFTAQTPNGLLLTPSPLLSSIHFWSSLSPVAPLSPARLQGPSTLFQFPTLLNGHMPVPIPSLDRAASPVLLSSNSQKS
In short: as §1

[10] = target: T7, FEV (Homo sapiens, UniProt Q99581 1-238); settings: protein: recombinant; tags: N-terminal GST; dsDNA, one strand shown
T7 sequence: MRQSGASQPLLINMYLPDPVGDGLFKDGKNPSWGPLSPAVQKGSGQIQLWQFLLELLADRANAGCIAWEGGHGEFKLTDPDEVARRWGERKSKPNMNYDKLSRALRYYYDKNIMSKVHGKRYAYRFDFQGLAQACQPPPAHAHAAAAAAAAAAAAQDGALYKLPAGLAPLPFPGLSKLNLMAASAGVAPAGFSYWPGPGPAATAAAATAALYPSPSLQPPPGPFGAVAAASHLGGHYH
In short: as §1

[11] = target: ETV5 (Homo sapiens, UniProt P41161 1-510); settings: protein: recombinant; tags: N-terminal GST; dsDNA, one strand shown
In short: as §1

[12] = target: HSF1 (Homo sapiens, UniProt Q00613 1-529); settings: protein: recombinant; tags: N-terminal GST; chain copies: 3; dsDNA, one strand shown
In short: as §1

[13] = target: T8, SPIC (Homo sapiens, UniProt Q8N5J4 1-248); settings: protein: recombinant; tags: N-terminal GST; dsDNA, one strand shown
T8 sequence: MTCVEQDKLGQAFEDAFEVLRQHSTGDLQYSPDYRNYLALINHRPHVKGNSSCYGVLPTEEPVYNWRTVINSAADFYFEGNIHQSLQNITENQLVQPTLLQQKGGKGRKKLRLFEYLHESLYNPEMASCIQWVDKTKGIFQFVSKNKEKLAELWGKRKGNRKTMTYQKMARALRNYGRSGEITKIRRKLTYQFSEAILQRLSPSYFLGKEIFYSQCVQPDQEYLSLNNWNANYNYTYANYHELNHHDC
In short: as §1

[14] = target: ELF4 (Homo sapiens, UniProt Q99607 1-663); settings: protein: recombinant; tags: N-terminal GST; dsDNA, one strand shown
In short: as §1

[15] = target: T9, ELK4 (Homo sapiens, UniProt P28324-2 1-405); settings: protein: recombinant; tags: N-terminal GST; dsDNA, one strand shown
T9 sequence: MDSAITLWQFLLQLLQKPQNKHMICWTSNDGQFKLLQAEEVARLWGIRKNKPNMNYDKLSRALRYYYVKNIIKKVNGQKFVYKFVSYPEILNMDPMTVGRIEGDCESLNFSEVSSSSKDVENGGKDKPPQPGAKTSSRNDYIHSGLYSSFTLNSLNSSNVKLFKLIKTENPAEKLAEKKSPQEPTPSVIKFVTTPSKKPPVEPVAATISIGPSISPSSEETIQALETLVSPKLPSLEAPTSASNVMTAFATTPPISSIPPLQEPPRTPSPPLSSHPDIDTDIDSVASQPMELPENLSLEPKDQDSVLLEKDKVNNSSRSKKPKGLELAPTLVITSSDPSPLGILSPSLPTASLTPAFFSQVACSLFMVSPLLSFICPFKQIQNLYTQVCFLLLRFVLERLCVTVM
In short: as §1

[16] = target: T10, ETV2 (Homo sapiens, UniProt O00321 1-342); settings: protein: recombinant; tags: N-terminal GST; dsDNA, one strand shown
T10 sequence: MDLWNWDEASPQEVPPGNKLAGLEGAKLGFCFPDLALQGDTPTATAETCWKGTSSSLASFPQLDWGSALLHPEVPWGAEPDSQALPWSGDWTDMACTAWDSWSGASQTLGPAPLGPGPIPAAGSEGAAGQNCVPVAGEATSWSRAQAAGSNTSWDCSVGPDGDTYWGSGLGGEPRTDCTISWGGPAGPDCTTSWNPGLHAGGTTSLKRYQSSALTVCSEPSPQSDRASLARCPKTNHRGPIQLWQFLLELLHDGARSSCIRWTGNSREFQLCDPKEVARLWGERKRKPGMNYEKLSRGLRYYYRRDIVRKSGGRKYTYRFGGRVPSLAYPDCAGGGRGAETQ
In short: as §1

[17] = target: T11, ELF3 (Homo sapiens, UniProt P78545 1-371); settings: protein: recombinant; tags: N-terminal GST; dsDNA, one strand shown
T11 sequence: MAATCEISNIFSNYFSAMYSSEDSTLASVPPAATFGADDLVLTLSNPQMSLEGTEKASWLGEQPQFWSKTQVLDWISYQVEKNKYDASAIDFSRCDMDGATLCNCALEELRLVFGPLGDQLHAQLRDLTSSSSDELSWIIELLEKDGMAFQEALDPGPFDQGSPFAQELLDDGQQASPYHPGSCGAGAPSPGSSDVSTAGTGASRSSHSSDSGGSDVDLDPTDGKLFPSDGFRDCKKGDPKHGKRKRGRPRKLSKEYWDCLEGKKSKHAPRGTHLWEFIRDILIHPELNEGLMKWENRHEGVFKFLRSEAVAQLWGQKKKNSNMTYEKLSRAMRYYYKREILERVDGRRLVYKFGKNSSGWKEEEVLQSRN
In short: as §1

[18] = target: CRX (Homo sapiens, UniProt O43186 1-299); settings: protein: recombinant; tags: N-terminal GST; dsDNA, one strand shown
In short: as §1

[19] = target: ETV1 (Homo sapiens, UniProt P50549 1-477); settings: protein: recombinant; tags: N-terminal GST; dsDNA, one strand shown
In short: as §1

Chain of ELF4 (Q99607 whole entry): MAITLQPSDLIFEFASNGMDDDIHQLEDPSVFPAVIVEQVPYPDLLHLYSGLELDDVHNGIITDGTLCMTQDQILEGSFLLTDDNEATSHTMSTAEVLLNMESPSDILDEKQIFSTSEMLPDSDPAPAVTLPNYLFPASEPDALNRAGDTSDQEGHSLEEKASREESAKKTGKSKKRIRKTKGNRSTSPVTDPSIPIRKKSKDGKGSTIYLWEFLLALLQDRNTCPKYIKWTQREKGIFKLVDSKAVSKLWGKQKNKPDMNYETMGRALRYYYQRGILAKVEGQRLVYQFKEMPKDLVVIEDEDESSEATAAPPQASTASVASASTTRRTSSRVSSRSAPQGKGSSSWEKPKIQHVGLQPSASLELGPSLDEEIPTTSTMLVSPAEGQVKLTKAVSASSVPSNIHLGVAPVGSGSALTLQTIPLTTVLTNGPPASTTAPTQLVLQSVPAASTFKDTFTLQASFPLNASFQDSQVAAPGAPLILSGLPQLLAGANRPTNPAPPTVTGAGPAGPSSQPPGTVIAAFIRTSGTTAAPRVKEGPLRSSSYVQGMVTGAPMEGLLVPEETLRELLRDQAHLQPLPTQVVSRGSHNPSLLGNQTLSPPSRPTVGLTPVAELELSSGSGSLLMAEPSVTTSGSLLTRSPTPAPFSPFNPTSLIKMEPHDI
Chain of ETV1 (P50549 whole entry): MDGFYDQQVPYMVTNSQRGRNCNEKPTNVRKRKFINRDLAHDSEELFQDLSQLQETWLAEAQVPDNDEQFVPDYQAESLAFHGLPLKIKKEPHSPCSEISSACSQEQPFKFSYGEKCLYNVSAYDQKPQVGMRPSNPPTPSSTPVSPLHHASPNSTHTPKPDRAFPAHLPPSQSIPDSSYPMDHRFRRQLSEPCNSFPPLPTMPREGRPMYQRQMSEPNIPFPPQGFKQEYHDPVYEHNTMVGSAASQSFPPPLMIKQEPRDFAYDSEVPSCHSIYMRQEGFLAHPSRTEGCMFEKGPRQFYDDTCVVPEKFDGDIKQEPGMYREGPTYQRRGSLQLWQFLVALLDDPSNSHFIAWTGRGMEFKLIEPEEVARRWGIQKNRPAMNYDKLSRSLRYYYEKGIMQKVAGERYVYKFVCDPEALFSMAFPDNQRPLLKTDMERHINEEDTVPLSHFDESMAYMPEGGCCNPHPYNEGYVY
Chain of HSF1 (Q00613 whole entry): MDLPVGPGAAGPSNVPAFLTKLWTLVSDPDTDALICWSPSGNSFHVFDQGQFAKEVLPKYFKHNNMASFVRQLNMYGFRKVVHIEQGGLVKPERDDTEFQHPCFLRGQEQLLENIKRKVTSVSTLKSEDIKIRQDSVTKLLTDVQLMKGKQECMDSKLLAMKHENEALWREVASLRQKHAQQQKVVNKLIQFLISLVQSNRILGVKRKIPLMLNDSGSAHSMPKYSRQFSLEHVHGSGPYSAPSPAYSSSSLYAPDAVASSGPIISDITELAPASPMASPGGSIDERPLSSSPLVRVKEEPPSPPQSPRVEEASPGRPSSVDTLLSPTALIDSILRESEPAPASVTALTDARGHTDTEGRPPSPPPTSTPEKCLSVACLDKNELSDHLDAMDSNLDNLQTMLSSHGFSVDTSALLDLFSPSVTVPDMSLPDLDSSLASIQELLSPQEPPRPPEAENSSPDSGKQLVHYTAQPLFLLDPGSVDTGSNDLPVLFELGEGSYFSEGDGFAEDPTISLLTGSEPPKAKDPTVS
Chain of CRX (O43186 whole entry): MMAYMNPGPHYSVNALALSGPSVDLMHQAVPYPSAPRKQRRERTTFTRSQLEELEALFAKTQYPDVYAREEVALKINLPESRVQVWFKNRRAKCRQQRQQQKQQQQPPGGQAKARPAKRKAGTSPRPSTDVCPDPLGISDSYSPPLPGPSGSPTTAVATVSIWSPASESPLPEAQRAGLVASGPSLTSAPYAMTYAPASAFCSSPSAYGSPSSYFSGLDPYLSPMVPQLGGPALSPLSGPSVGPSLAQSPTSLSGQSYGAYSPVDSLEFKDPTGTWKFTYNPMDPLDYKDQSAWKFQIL
Chain of ETV5 (P41161 whole entry): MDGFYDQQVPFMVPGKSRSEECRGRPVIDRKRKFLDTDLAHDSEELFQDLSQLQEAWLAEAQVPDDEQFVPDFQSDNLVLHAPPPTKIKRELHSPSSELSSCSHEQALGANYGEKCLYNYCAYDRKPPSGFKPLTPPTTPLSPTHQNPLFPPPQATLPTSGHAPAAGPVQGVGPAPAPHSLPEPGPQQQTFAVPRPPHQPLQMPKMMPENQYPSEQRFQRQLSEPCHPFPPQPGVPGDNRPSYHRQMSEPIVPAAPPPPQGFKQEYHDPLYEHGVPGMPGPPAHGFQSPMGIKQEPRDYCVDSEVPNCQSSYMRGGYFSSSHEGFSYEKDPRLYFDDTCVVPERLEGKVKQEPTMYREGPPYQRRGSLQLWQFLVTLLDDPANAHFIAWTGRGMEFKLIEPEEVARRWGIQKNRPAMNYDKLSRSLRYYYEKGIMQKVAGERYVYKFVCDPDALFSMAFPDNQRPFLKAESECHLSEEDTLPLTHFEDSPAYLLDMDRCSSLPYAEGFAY
Chain of SPIB (Q01892 whole entry): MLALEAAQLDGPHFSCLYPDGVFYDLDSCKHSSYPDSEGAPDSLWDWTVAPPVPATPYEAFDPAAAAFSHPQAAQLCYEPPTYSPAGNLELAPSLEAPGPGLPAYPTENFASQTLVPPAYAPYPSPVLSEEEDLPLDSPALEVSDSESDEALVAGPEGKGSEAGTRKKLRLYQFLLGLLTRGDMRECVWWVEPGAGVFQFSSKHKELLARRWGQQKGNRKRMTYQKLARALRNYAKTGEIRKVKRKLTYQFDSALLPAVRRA
Chain of ELF1 (P32519 whole entry): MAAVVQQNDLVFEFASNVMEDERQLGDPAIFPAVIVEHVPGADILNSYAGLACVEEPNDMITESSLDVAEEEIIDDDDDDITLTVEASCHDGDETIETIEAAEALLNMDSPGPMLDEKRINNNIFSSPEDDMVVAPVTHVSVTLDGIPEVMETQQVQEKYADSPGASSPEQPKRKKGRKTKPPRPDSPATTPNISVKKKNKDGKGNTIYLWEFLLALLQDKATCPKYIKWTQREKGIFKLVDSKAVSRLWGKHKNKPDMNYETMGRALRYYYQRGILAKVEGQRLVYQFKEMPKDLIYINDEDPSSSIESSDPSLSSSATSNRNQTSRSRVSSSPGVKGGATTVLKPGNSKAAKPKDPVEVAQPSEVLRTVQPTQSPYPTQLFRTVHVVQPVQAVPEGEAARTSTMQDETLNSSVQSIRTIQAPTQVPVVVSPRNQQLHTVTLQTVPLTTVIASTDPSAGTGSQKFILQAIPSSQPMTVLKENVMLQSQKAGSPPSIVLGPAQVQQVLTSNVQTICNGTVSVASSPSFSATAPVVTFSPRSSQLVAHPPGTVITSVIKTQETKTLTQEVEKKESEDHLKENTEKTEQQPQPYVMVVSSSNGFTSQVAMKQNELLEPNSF

With CACGTA the binding signal [1] was 1.1 fold enrichment (6-mer frequency, TF over GST control), the binding signal [2] was 1.18 fold enrichment (6-mer frequency, TF over GST control) and the binding signal [3] was 1.23 fold enrichment (6-mer frequency, TF over GST control). The binding signal [4] was 1.1 fold enrichment (6-mer frequency, TF over GST control), the binding signal [5] was 1.13 fold enrichment (6-mer frequency, TF over GST control) and the binding signal [6] was 1.11 fold enrichment (6-mer frequency, TF over GST control). For the same sequence, the binding signal [7] was 1.12 fold enrichment (6-mer frequency, TF over GST control), the binding signal [8] was 1.17 fold enrichment (6-mer frequency, TF over GST control) and the binding signal [9] was 1.12 fold enrichment (6-mer frequency, TF over GST control). For the same sequence, the binding signal [10] was 1.1 fold enrichment (6-mer frequency, TF over GST control), the binding signal [11] was 1.13 fold enrichment (6-mer frequency, TF over GST control) and the binding signal [12] was 1.05 fold enrichment (6-mer frequency, TF over GST control). The binding signal [13] was 1.22 fold enrichment (6-mer frequency, TF over GST control), the binding signal [14] was 1.2 fold enrichment (6-mer frequency, TF over GST control) and the binding signal [15] was 1.23 fold enrichment (6-mer frequency, TF over GST control). For the same sequence, the binding signal [16] was 1.09 fold enrichment (6-mer frequency, TF over GST control), the binding signal [17] was 1.18 fold enrichment (6-mer frequency, TF over GST control) and the binding signal [18] was 1.06 fold enrichment (6-mer frequency, TF over GST control). The binding signal [19] was 1.14 fold enrichment (6-mer frequency, TF over GST control).
